# From PubChem
# The entries come from a sample that favours hits as a whole.
# mHTT CaM bind: disrupts binding of mutant huntingtin to calmodulin. P42858. AlphaScreen His-mHTT/GST-CaM binding, luminescence. inhibition, % at 15 µM. hit rate 3.6% among 190,000;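 also: 0% = both proteins with DMSO and 100% = one protein alone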
# Pf apPOL inh: Pf-apPOL DNA polymerase inhibition; Recombinant Pf-apPOL, molecular beacon fluorescence, 1.5 h; inhibition, % at 10 µM; hit rate 0.25% among 210,000
# Starred values were filed as active, the others as inactive; / = not tested or not shown; ! = not active in a repeat. Rule as the data show it: active = inhibition above about 50%; inactive = the rest.
SMILES,mHTT CaM bind,Pf apPOL inh
Cc1sc(C(=O)N2CCCC2)c2ncnc(NCc3cccc(Cl)c3)c12,4,-4
COc1c(C(=O)N2CCOCC2)sc2ccc(F)cc12,-5,-1
C=CCN1C(=O)/C(=C2\SC(N3CC(C)OC(C)C3)=NC2=O)c2cc(Br)ccc21 (stereo unspecified),54*,/
COc1cc2c(cc1OC)C(COc1ccccc1OC)N(C(=O)c1ccccc1OC)CC2 (stereo unspecified),37,-6
COc1ccc(C(=O)c2ccco2)cc1,-5,56*
O=[N+]([O-])c1ccccc1/C=C/CN1CCN(CCO)CC1,-5,0
Cc1cccc(N2CCN(C(=O)c3ccc4c(c3)NC(=O)c3ccccc3S4)CC2C)c1 (stereo unspecified),100*,-10
Cc1ccc2c(c1)N(C(C)C)N=C(C(=O)N1CCCCCC1)S2(=O)=O,-7,1
COc1ccc(NC(=O)N2CCc3cn(C)c4cccc(c34)C2)c(OC)c1,75*,-2
Cc1ccc2c(c1)/C(=C/c1nc3ccccc3c(=O)n1C)C(=O)N2,26,-2
CNC(=S)NNC(=O)C12CC3CC(CC(C3)C1)C2,-1,/
O=C(CC1CCN(S(=O)(=O)c2ccc(Cl)s2)CC1)NC1CC1,-12,-2
CCC1C(=O)C2(CCCCC2)C(=O)OC1c1ccc(Cl)cc1 (stereo unspecified),-30,-2
CC(=O)C1=C(C)NC(SCC(=O)c2ccc([N+](=O)[O-])cc2)=C(C#N)C1c1ccccc1Cl (stereo unspecified),61*,-18
Cc1ccc(NC(=O)C2C3C4CCC(C4)C23)c(C)c1 (stereo unspecified),-3,2
Cc1ccc(C)c(NC(=O)CSc2nc3c(c(=O)n2-c2ccc(F)cc2)SCC3)c1,1,5
O=C(Cc1ccc(NC(=O)C2(c3cccs3)CCCC2)cc1)NCC(F)(F)F,-4,-1
CCCN1C(=O)Cc2ccccc2C1C(=O)NCCOC (stereo unspecified),-4,-4
COC(=O)c1ccc2nc(C)cc(NC(=O)c3ccc(S(=O)(=O)NC4CC4)cc3)c2c1,31,6
COc1ccccc1N1CCN(CC(O)COc2ccc(C)c(C)c2)CC1 (stereo unspecified),38,-2
Cn1c(=O)n(-c2ccc(S(N)(=O)=O)cc2)c(=O)n1C,4,-2
Cc1ccc(S(=O)(=O)N=C2C=C(Br)C(=O)C(Br)=C2)cc1,45,0
COc1cc(/C=C2/SC(=N)NC2=O)cc(Br)c1OCc1ccccc1,68*,-5
Cc1nnc(NC(=O)c2ccc(S(=O)(=O)NCc3ccc4c(c3)OCO4)o2)s1,100*,-4
Cc1ccc(C2C3=C(CC(C)(C)CC3=O)N=C3c4ccccc4C(=O)C32)cc1 (stereo unspecified),62*,30
SMILES,mHTT CaM bind,Pf apPOL inh
O=C(NC1CCCCC1)c1nn2c(c1Cl)NC(c1cccs1)CC2C(F)(F)F (stereo unspecified),17,-42
COc1ccc(S(=O)(=O)Nc2ccc3c(c2)OCO3)cc1Br,24,/
COc1ccc(NC2C3CC4CC(C3)CC2C4)cc1OC (stereo unspecified),62*,-3
COc1cc(/C=C2/SC(=N)NC2=O)ccc1OCc1ccc(C)cc1,59*,3
CC(C)(C)C1CC=C2C(C#N)=C(N)C(C#N)(C#N)C(c3c[nH]c4ccccc34)C2C1 (stereo unspecified),98*,24
CCc1ccc(C2=Cc3ccccc3C(CC(=O)C3CC3)N2c2ccc(-c3cncnc3)cc2)cc1 (stereo unspecified),100*,-2
Cc1ccc(NC(=O)N2CCCC(CCC(=O)N3CCOCC3)C2)cc1 (stereo unspecified),1,-6
COc1ccccc1N(CC(O)COc1ccc(C)cc1)S(=O)(=O)c1ccccc1 (stereo unspecified),52*,0
COc1cc(NC(=O)Cn2nc3c(cc2=O)CN(C(C)=O)CC3)cc(OC)c1OC,-5,-5
C=CCn1c(C(=O)NCc2ccncc2)cc2sc(Br)cc21,51*,-8
Cc1n[nH]c(C)c1S(=O)(=O)N1CCc2c(c(-c3nc(-c4ccccc4)no3)nn2C)C1,53*,-2
COc1cc(OC)c(C2SCCN2S(=O)(=O)c2ccc(Br)cc2)cc1OC (stereo unspecified),51*,1
Cn1nc(C(=O)NCc2ccccc2)c2c1CCN(C(=O)c1ccco1)C2,18,-10
O=c1/c(=C/c2ccc(F)cc2)sc2nc(-c3cccc(Cl)c3)nn12,-4,-2
COc1cc(-c2nc3ccccn3c2N=Cc2ccc(F)cc2)ccc1O,79*,-5
COc1ccc(-c2cc3n(n2)CCCN(C(=O)c2cccs2)C3)cc1OC,21,-14
O=C(NCc1ccccc1F)c1cc2c(s1)CCN(C(=O)c1ccccc1)C2,6,-1
N#CC1=C(N)Oc2n[nH]c(C34CC5CC(CC(C5)C3)C4)c2C1c1cccs1 (stereo unspecified),55*,-3
O=C(NCCc1c[nH]c2ccccc12)c1cc2nc(-c3cccs3)cc(C(F)(F)Cl)n2n1,82*,-1
CCCCNC(=O)C1CCN(c2nc3ccc(-c4cncnc4)nc3s2)CC1,1,3
COc1cc(CN2CCCC2c2cc(C)on2)cc(OC)c1OC (stereo unspecified),11,0
CCS(=O)(=O)Nc1ccc(Br)cn1,-7,/
O=C(O)c1cc([N+](=O)[O-])c(N2CCN(c3cccc(C(F)(F)F)c3)CC2)c([N+](=O)[O-])c1,47,84*
O=C(Nc1ccc(Cl)cn1)C1(S(=O)(=O)c2ccc(Cl)cc2)CC1,-16,0
COc1ccccc1/C=c1\sc2nc(-c3cccc(Cl)c3)nn2c1=O,-3,-6
SMILES,mHTT CaM bind,Pf apPOL inh
Cc1ccc(-c2cc3n(n2)CCCN(C(=O)c2cnccn2)C3)cc1,-1,-2
Cc1ccccc1C1C(C#N)=C(N)OC2=C1C(=O)CC(C)(C)C2 (stereo unspecified),-2,1
Cc1noc(-c2cccn2Cc2cccc(F)c2)n1,-30,0
Cc1nc(-c2cn(C)c3ncccc23)sc1C(=O)N1CCN(c2ccccc2)CC1,55*,-6
O=[N+]([O-])c1cccc(NC2OCC(O)C(O)C2O)c1 (stereo unspecified),7,1
O=C(Nc1cccc(Cl)c1)Nc1nnc2ccccn12,12,0
O=c1oc2c(-c3ccccc3[N+](=O)[O-])cc(O)cc2s1,61*,43
O=C(Cc1cccs1)N1CCc2nc(N3CCCC3)nc(N3CCCCC3)c2C1,33,0
CC(C)C(=O)Nc1cccc(C(=O)Nc2cccc(O)c2)c1,1,-3
O=C(Nc1ccccc1)c1ccc(-c2cnc(N3CCCCC3)nc2)cc1,-2,3
O=C1C=C(c2ccccc2)C(=O)C=C1Cl,/,50*
CCCN(Cc1ccsc1)S(=O)(=O)CCC,-22,-5
CCOc1ccccc1C1C(C#N)=C(N)Oc2c1c(=O)[nH]c1ccccc21 (stereo unspecified),19,-2
COc1ccc(-c2n[nH]c(C)c2-c2ccccc2)c(O)c1OC,48,-4
